{"source": "PubChem BioAssay AID1520", "about": "(The Scripps Research Institute Molecular Screening Center, 2009)", "note": "The other results are listed elsewhere or left out. A number with no mark means an inactive call. Active and inactive are the calls of the source.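 How the source made its calls: active means cell growth inhibition above the hit limit set in the earlier mutant JAK2 cell screen (cut at about 27% in these data); inactive means the rest.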", "data": [{"assay": "parental Ba/F3 cell viability inhibition, counter-screen for JAK2V617F inhibitor project, murine pro-B, CellTiter-Glo luminescence (AID 1520);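 further: plate controls were DMSO-treated cells for no effect and JAK Inhibitor I control wells for full effect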", "details": "at 5.6 µM, stronger effect = higher value, cells kept alive by added IL-3", "values": [{"smiles": "Cc1ccc(S(=O)(=O)C2(S(=O)(=O)c3ccc(C)cc3)CCCC2)cc1", "inhibition": "32.1% (active)"}, {"smiles": "COc1cc(OC)cc(C(=O)N[C@H](C(=O)Nc2nc3ccccc3[nH]2)C(C)C)c1", "inhibition": "86% (active)"}, {"smiles": "Oc1ccc(/C=N/Nc2ccc(C(F)(F)F)cn2)cc1O", "inhibition": "76.2% (active)"}, {"smiles": "O=C(CCl)N(Cc1cccc([N+](=O)[O-])c1)c1cccc(Cl)c1", "inhibition": "87.5% (active)"}, {"smiles": "COc1cc(OC)c(C(=O)NC2CCCCCC2)cc1OC", "inhibition": "-5.51%"}, {"smiles": "Cn1c(CCN2CCCCCC2)nc2cc(NC(=O)Nc3ccccc3)ccc21", "inhibition": "-5%"}, {"smiles": "O=C(CCl)Nc1ccc(Sc2ccc(NC(=O)CCl)cc2)cc1", "inhibition": "47.3% (active)"}, {"smiles": "CCCn1c(NC(=O)C23CC4CC(CC(O)(C4)C2)C3)nc2ccccc21", "inhibition": "-7.65%"}, {"smiles": "CSCC(=O)N1CCCC(C(=O)c2cc(F)ccc2F)C1", "note": "(configuration not stated)", "inhibition": "-3.79%"}, {"smiles": "Cc1ccc(C2=NN(C)c3nc4ccccc4n3C2)cc1", "inhibition": "-0.44%"}, {"smiles": "COc1ccc(Cc2nnc(N/N=C/c3ccccc3O)[nH]c2=O)cc1OC", "inhibition": "85.6% (active)"}, {"smiles": "Cc1ccc(NC(=S)N(CCCN2CCC(C)CC2)Cc2ccco2)cc1", "inhibition": "28.7% (active)"}, {"smiles": "Cc1cccc(NC(=O)c2ccc([N+](=O)[O-])o2)c1", "inhibition": "10.6%"}, {"smiles": "CCCc1nc2ccccc2c(=O)n1/N=C/c1ccc(O)c(O)c1", "inhibition": "1.92%"}, {"smiles": "CCn1c(/C=C/c2ccc([N+](=O)[O-])o2)nc2ccccc2c1=O", "inhibition": "106% (active)"}, {"smiles": "COc1ccc(-c2csc(Nc3ccc(O)cc3)n2)cc1", "inhibition": "63% (active)"}, {"smiles": "O=c1oc2ccccc2cc1-c1cn(-c2ccccc2)c(=S)[nH]1", "inhibition": "50% (active)"}]}]}
